Source: PubChem BioAssay (NCATS)
“And” between values parts separate entries of the source, which are not always exact repeats. Equal values may be shown once. Records with an inconclusive call do not appear. The source made the active and inactive calls. Calls come from the whole dose curve; as a rule, active = well fitted curve in the direction sought with a large enough effect; inconclusive = small, poorly fitted or top-dose-only effect, or another doubt; inactive = no such curve, though single readings can be large; an effect the other way counts as inactive or inconclusive.

Experiments:
KB-3-1 = test: Cytotoxic Profiling of Annotated Libraries Using Quantitative High-Throughput Screening (AID 1296008); details: Five cell lines viability, CellTiter-Glo ATP luminescence, 48-72 h; max response: active compounds read low; note: nearly all actives have a fitted effect of over 60% in size
Summary of the method: (§1)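 Cytotoxicity was measured as CellTiter-Glo ATP luminescence, read after 10 min at room temperature. Compound treatment of the cells lasted 48 or 72 hr at 37 degrees Celsius in a qHTS format.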

MCC-13 = test: qHTS assay to identify novel small-molecules to repurpose for Merkel cell carcinoma treatment (AID 1296009); details: MCC and control cell lines, CellTiter-Glo viability, 72 h; series mostly up to 46 µM; note: nearly all actives have a fitted effect of over 60% in size
Summary of the method: (§2)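 72 hr, 37 degree celsius; NPC 8-pt / MIPE 11-pt dose response; compound pinned in DMSO; CellTiter-Glo, 10 min RT, luminescence; normalized to no-cell and DMSO controls.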

MCC-26 = test: as above; details: MCC and control cell lines, CellTiter-Glo viability, 72 h; series mostly up to 46 µM
Summary of the method: as §2

MKL-1 = test: as above; details: MCC and control cell lines, CellTiter-Glo viability, 72 h; series mostly up to 46 µM
Summary of the method: as §2

MKL-2 = test: as above; details: MCC and control cell lines, CellTiter-Glo viability, 72 h; series mostly up to 46 µM
Summary of the method: as §2

UISO = test: as above; details: MCC and control cell lines, CellTiter-Glo viability, 72 h; series mostly up to 46 µM
Summary of the method: as §2

WaGa = test: as above; details: MCC and control cell lines, CellTiter-Glo viability, 72 h; series mostly up to 46 µM
Summary of the method: as §2

CASKI = test: Primary qHTS to identify gynecologic anti-cancer compounds using libraries of approved drugs and bioactive compounds (AID 1345084); details: Gynecologic cancer cell panel viability, ATPlite luminescence, 48 h; series mostly up to 57.5 µM; note: nearly all actives have a fitted effect of over 55% in size
Summary of the method: (§3)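 ATP-based viability (ATPlite), 1,000 cells/well, 16 h pre-incubation, 48 h compound at 37 C, 5% CO2, 15 min RT before read.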

Es-2 = test: as above; details: Gynecologic cancer cell panel viability, ATPlite luminescence, 48 h; series mostly up to 57.5 µM
Summary of the method: as §3

C33A = test: as above; details: Gynecologic cancer cell panel viability, ATPlite luminescence, 48 h; series mostly up to 57.5 µM
Summary of the method: as §3

CAOV3 = test: as above; details: Gynecologic cancer cell panel viability, ATPlite luminescence, 48 h; series mostly up to 57.5 µM
Summary of the method: as §3

HeLa = test: as above; details: Gynecologic cancer cell panel viability, ATPlite luminescence, 48 h; series mostly up to 57.5 µM
Summary of the method: as §3

Hek293T = test: as above; details: Gynecologic cancer cell panel viability, ATPlite luminescence, 48 h, control line for the selectivity index; series mostly up to 57.5 µM
Summary of the method: as §3

JEG-3 = test: as above; details: Gynecologic cancer cell panel viability, ATPlite luminescence, 48 h; series mostly up to 57.5 µM
Summary of the method: as §3

HaCat = test: Cytotoxic Profiling of Annotated Libraries Using Quantitative High-Throughput Screening (AID 1296008); details: Five cell lines viability, CellTiter-Glo ATP luminescence, 48-72 h; max response: active compounds read low; note: nearly all actives have a fitted effect of over 60% in size
Summary of the method: as §1

NIH3T3 = test: as above; details: Five cell lines viability, CellTiter-Glo ATP luminescence, 48-72 h; max response: active compounds read low
Summary of the method: as §1
% is set by controls: 0 for no effect and ±100 for the full control effect; potency is the fitted concentration of half-maximal effect.

CC1(C)CCC(c2ccc(Cl)cc2)=C(CN2CCN(c3ccc(C(=O)NS(=O)(=O)c4ccc(N[C@H](CCN5CCOCC5)CSc5ccccc5)c(S(=O)(=O)C(F)(F)F)c4)cc3)CC2)C1
active: Potency (MKL-1) 0.418 µM | Potency (MKL-2) 0.264 µM | Potency (WaGa) 0.118 µM | Potency (CASKI) 14.1 µM
inactive: max response (KB-3-1) -2.09% | Potency (MCC-13) | Potency (MCC-26) | Potency (UISO) | Potency (Es-2)

COc1cc(C(=O)NS(=O)(=O)c2ccccc2C)ccc1Cc1cn(C)c2ccc(NC(=O)OC3CCCC3)cc12
inactive: max response (KB-3-1) -2.66% | Potency (MKL-1) | Potency (WaGa) | Potency (C33A) | Potency (CAOV3) | Potency (CASKI) | Potency (Es-2) | Potency (HeLa) | Potency (Hek293T) | Potency (JEG-3)
active: Potency (UISO) 20.9 µM

COc1cc2c(Oc3ccc4[nH]c(C)cc4c3F)ncnc2cc1OCCCN1CCCC1
active: Potency (HaCat) 8.33 µM and 7.31 µM | Potency (NIH3T3) 1.87 µM and 2.06 µM
inactive: Potency (MCC-13) | Potency (UISO) | Potency (WaGa) | Potency (Es-2) | Potency (HeLa) | Potency (Hek293T)

Cc1[nH]c2ccccc2c1CCNCc1ccc(C=CC(=O)NO)cc1
active: Potency (KB-3-1) 148 nM | Potency (NIH3T3) 743 nM | Potency (MCC-13) 0.833 µM | Potency (MCC-26) 0.935 µM | Potency (MKL-1) 0.332 µM | Potency (MKL-2) 0.0469 µM | Potency (UISO) 0.526 µM | Potency (WaGa) 0.059 µM

Cc1ccc(-c2ncn(-c3ccc(Nc4nccc(-c5cccc(N6CCOCC6)c5)n4)cc3)n2)cn1
active: Potency (HaCat) 418 nM | Potency (KB-3-1) 209 nM | Potency (MCC-13) 0.526 µM | Potency (MCC-26) 0.264 µM | Potency (MKL-1) 0.235 µM | Potency (MKL-2) 0.0526 µM

CCCCCN(CCC12CC3CC(CC(C3)C1)C2)C(=O)NCCCc1ccncc1
inactive: max response (HaCat) -32% | max response (NIH3T3) -9.34% | Potency (MCC-13) | Potency (MKL-1) | Potency (MKL-2) | Potency (UISO) | Potency (WaGa) | Potency (C33A) | Potency (CASKI) | Potency (Es-2) | Potency (HeLa) | Potency (Hek293T) | Potency (JEG-3)

CC(C)c1ccccc1Cc1cc(C(=O)Nc2ccc(S(=O)(=O)c3ccccc3C(C)(C)C)cc2)c(O)c(O)c1O
inactive: Potency (MKL-2)
active: Potency (KB-3-1) 8330 nM | Potency (MKL-1) 26.4 µM

NC1(Cc2ccc(Cl)cc2)CCN(c2ncnc3[nH]ccc23)CC1
active: Potency (C33A) 10 µM | Potency (Hek293T) 10 µM
inactive: max response (HaCat) -10.8% | max response (KB-3-1) -6.56% | max response (NIH3T3) 0.262% | Potency (MCC-13) | Potency (MCC-26) | Potency (MKL-2) | Potency (CASKI) | Potency (Es-2) | Potency (HeLa)

COc1cc2ncnc(Nc3ccc(F)c(Cl)c3)c2cc1NC(=O)C=CCN1CCCCC1
active: Potency (MKL-2) 3.72 µM
inactive: max response (HaCat) -96.7% | outcome (KB-3-1) | max response (NIH3T3) -20.4% | Potency (MCC-13) | Potency (MCC-26)

CC=C1NC(=O)[C@H]2CSSCCC=C[C@H](CC(=O)N[C@H](C(C)C)C(=O)N2)OC(=O)[C@H](C(C)C)NC1=O
active: Potency (HaCat) 37.2 nM | Potency (NIH3T3) 46.9 nM | Potency (MCC-13) 0.235 µM | Potency (MCC-26) 0.0662 µM | Potency (MKL-2) 0.0166 µM | Potency (UISO) 0.0166 µM | Potency (WaGa) 0.0264 µM

COc1cc2ncn(-c3cc(OCc4ccccc4C(F)(F)F)c(C(N)=O)s3)c2cc1OC
active: Potency (KB-3-1) 418 nM
inactive: max response (NIH3T3) -29.2% | Potency (MKL-2)

O=C(Nc1ncc(-c2cc(C(F)F)nn2-c2c(Cl)cccc2Cl)s1)C1CC1
active: Potency (KB-3-1) 590 nM and 820 nM | Potency (NIH3T3) 1.18 µM and 1.46 µM | Potency (Es-2) 3.16 µM | Potency (HeLa) 2.51 µM
inactive: max response (HaCat) -7.36% and -20.3%

Cn1c2cc(S(C)=O)sc2c2cnn(Cc3cccc(N)c3)c(=O)c21 (configuration not stated)
inactive: max response (HaCat) -2.01% | max response (KB-3-1) -13.5% | max response (NIH3T3) -11.6% | Potency (MCC-13) | Potency (MKL-1) | Potency (MKL-2) | Potency (WaGa)

COc1ccc(F)c(F)c1C(=O)c1cnc(NC2CCN(S(C)(=O)=O)CC2)nc1N
active: Potency (HaCat) 10.5 µM and 5.17 µM | Potency (KB-3-1) 3.32 µM and 4.11 µM | Potency (NIH3T3) 2.09 µM and 3.26 µM | Potency (MKL-2) 11.8 µM | Potency (UISO) 2.96 µM | Potency (C33A) 10 µM | Potency (CASKI) 10 µM | Potency (Es-2) 3.16 µM | Potency (HeLa) 2.82 µM | Potency (Hek293T) 3.55 µM

COc1ccc(C(=O)CC2(O)C(=O)Nc3c(Cl)ccc(Cl)c32)cc1 (configuration not stated)
active: Potency (HaCat) 4110 nM | Potency (KB-3-1) 3.72 µM and 5.17 µM | Potency (NIH3T3) 9.35 µM and 2.91 µM | Potency (UISO) 5.26 µM | Potency (HeLa) 14.1 µM
inactive: Potency (C33A) | Potency (CAOV3)

CCN1CCN(Cc2ccc(-c3cc4c(N[C@H](C)c5ccccc5)ncnc4[nH]3)cc2)CC1
active: Potency (HaCat) 1480 nM | Potency (NIH3T3) 16600 nM | Potency (MCC-13) 4.18 µM | Potency (MCC-26) 0.743 µM | Potency (MKL-2) 0.0132 µM | Potency (UISO) 0.118 µM | Potency (WaGa) 0.0209 µM
inactive: max response (KB-3-1) -20%
